# Bioassay records deposited in PubChem BioAssay by National Center for Advancing Translational Sciences (NCATS).
# LASV entry inh = blocks Lassa virus binding or cell entry; Lassa virus pseudotyped entry inhibition, cell-based qHTS; Potency, µM (titrated, usually from 49.2 µM), without a hit: top-dose activity change, negative = inhibition, actives largely listed as inhibitors; actives 4.1% (n = 18,000)
# Marburg entry = Marburg virus entry inhibition; actives 6.5% (n = 18,000); Potency, µM (top dose mostly 49.2 µM), for inactives: at the highest dose activity change, negative = inhibition, hits mostly inhibitors; Marburg virus pseudotype entry/binding inhibition, cell-based
# An asterisk follows results filed as active; u = inconclusive; x = no result given; ! = not confirmed by another sample; [ ] = remark or other dose. Hits are enriched below; roughly 8.6% of the tested compounds scored in any of these assays. The call rests on the fitted dose curve; tested in HEK293 cells. On the % scale 0 is the no-effect control and ±100 the full control effect; potency means the concentration at half of the fitted maximal effect.
SMILES,LASV entry inh,Marburg entry
CC(NCCc1ccc(O)cc1)C(O)c1ccc(O)cc1 (centres undefined),-23.4%,7.3%
Oc1cc(O)cc(/C=C/c2ccc(O)c(O)c2)c1,22.4µM*,20µM*!
C=C(C)[C@]12C[C@@H](C)[C@@]34OC(Cc5ccccc5)(O[C@@H]1[C@@H]3C=C(COC(=O)Cc1cc(I)c(O)c(OC)c1)C[C@]1(O)C(=O)C(C)=C[C@@H]41)O2,17.8µM*,12.6µM*
CO[C@@H]1[C@@H](O[C@@H]2O[C@H](C)[C@@H](O[C@H]3C[C@@](C)(O)[C@@H](O)[C@H](C)O3)[C@H](N(C)C)[C@H]2O)[C@@H](CC=O)C[C@@H](C)[C@@H](O[C@@H]2CC[C@H](N(C)C)[C@@H](C)O2)/C=C/C=C/C[C@@H](C)OC(=O)C[C@H]1OC(C)=O,u,3.16µM*
C=C1CCC(O)C/C1=C/C=C1\CCC[C@]2(C)[C@@H]([C@H](C)CCCC(C)C)CC[C@@H]12 (some centres undefined),-15.6%,-17.0%
CN1[C@@H]2CC[C@H]1CC(OC(=O)c1c[nH]c3ccccc13)C2 (some centres undefined),u,20µM*!
N=C(N)SCCN=C(N)N,-4.5%,6.6%
C[C@@]12CCc3occc3[C@H]1CC[C@]13CC(=O)[C@@H](CC[C@H]12)C3,-5.4%,-11.0%
Nc1ccccc1S(=O)(=O)Nc1cccc2cccnc12,17.8µM*,7.08µM*
CC[C@@]1(O)CC(O)c2c(cc3c(c2O)C(=O)c2c(O)ccc(O)c2C3=O)C1C(=O)OC (some centres undefined),6.0%,-19.8%
COC(=O)CN1CN(c2ccccc2)C2(CCN(Cc3ccc4ccccc4c3)CC2)C1=O,-1.8%,u
CCn1c(-c2ccccc2F)nc2cc(C(=O)N3CCNC(=O)C3CC(=O)OC)cc(NC(C)=O)c21 (centres undefined),-2.5%,-10.8%
N[C@H](C(=O)O)[C@H]1C[C@@H]1C(=O)O,-8.2%,2.7%
CC[C@H](C)[C@H](NC(=O)[C@H](Cc1ccc(O)cc1)NC(=O)[C@@H]1CCCN1C(=O)[C@@H](NC(=O)[C@@H](N)CCCCN)[C@@H](C)CC)C(=O)N[C@@H](CC(C)C)C(=O)O,-10.2%,18.1%
N#Cc1c(Oc2cccc(OS(=O)(=O)CCCC(F)(F)F)c2)cccc1C(F)(F)F,-19.5%,u
COc1ccc(CCN)cc1,-11.7%,-27.8%
Cc1nnc(SCC2=C(C(=O)O)N3C(=O)[C@@H](NC(=O)Cn4cnnn4)[C@@H]3SC2)s1,2.9%[17.8 µM],-24.0%[17.8 µM]
CC1=C(/C=C/C(C)=C/C=C/C(C)=C/C=C/C=C(C)/C=C/C=C(C)/C=C/C(=O)[C@]2(C)CC(O)CC2(C)C)C(C)(C)CC(O)C1 (some centres undefined),5.8%,8.1%
CCN(CC)CCCCN1c2ccccc2Oc2ccc(Cl)cc21,u,6.31µM*
CCn1c(-c2nonc2N)nc2c(C#CC(C)(C)O)ncc(OC3CCNCC3)c21,x,3.97µM*
CCC1(c2ccccc2)C(=O)NCNC1=O,-20.1%,11.8%
CC[C@H](C)[C@H]1O[C@]2(CC[C@@H]1C)C[C@@H]1C[C@@H](C/C=C(\C)[C@@H](O[C@H]3C[C@H](OC)[C@@H](O[C@H]4C[C@H](OC)[C@@H](O)[C@H](C)O4)[C@H](C)O3)[C@@H](C)/C=C/C=C3\CO[C@@H]4[C@H](O)C(C)=C[C@@H](C(=O)O1)[C@]34O)O2,14.1µM*,u
Cc1cc(=O)c2c(O)c3c(O)cc(=O)c4c3c3c(cc(O)c1c23)C(C)(C)C=4O,6.31µM*,6.31µM*
Cn1ccc2c(-c3ccc(C(=O)O)cc3)cc3c(c21)C1CCC3C1 (centres undefined),107.7%,114.7%
O=C(Nc1ccc(/C=C/c2ccc(NC(=O)c3cc(S(=O)(=O)O)c4cccnc4c3O)cc2S(=O)(=O)O)c(S(=O)(=O)O)c1)c1cc(S(=O)(=O)O)c2cccnc2c1O,2.8%,3.55µM*
SMILES,LASV entry inh,Marburg entry
O=C1CC(c2ccc(O)cc2)Oc2ccccc21 (centres undefined),17.0%,1.5%
Cc1noc(C)c1S(=O)(=O)N1CCc2nc(COc3ccccc3)c3c(c2C1)CO[C@@H](C)C3,-9.9%[8.59 µM],17.7%[8.59 µM]
COC1C(O)C(OC2CC[C@]3(C=O)C4C(OC(C)=O)C[C@@]5(C)C(C6=CC(=O)OC6)CC[C@]5(O)C4CC[C@]3(O)C2)OC(C)C1OC(C)=O (some centres undefined),0.4%,-13.3%
CCCNC(=O)OC[C@H]1O[C@H](CCON=C(C)CCC(=O)OC[C@H]2O[C@H](C#Cc3ccccc3)C=C[C@H]2Oc2ccc(C)cc2)C=C[C@H]1Oc1ccc(OC)cc1,4.0%[8.59 µM],-28.6%[8.59 µM]
C=C1CCC(O)C/C1=C/C=C1\CCC[C@@]2(C)C(C(C)/C=C/C(C)C(C)C)CC[C@@H]12 (some centres undefined),-21.7%,-29.4%
CNc1ccc2oc(C[C@H]3O[C@]4(CC[C@H]3C)O[C@H]([C@H](C)C(=O)c3ccc[nH]3)[C@H](C)C[C@H]4C)nc2c1C(=O)O,3.55µM*,4.47µM*
CC(=O)OC1CN2CCC1CC2 (centres undefined),0.9%,-6.8%
O=C(O)c1ccc(CCN2CCN(CC=Cc3ccc(Cl)cc3)CC2)cc1,0.1%,10.5%
C=CC(C)(C)c1c2c(c(O)c3c(=O)c4ccc(O)c(O)c4oc13)C=CC(C)(C)O2,u,20µM*
Cc1ncc2c(c1CNC(=O)c1ccc3c(c1)OCO3)CCN(C(=O)/C=C/c1ccc(Cl)cc1)C2,-8.0%,1.3%
